# An excerpt weighted towards active compounds, which were near 7.4% of everything screened.
# ELG1 genotox = inducers of genotoxicity in HEK293T ELG1-luciferase cells; HEK293T ELG1-luciferase reporter, luminescence, 16 h; 330,000 compounds, 1.3% hits; Potency, µM (doses to about 46 µM), inactives show at the top dose activity change, positive = activation, hits mostly activators; also: % of control where 0% means no effect; nearly all actives have a fitted effect of over 60% in size
#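 Step 1: seed 2,000 HEK293T ELG1-luciferase cells per well. Step 2: add compound or DMSO, incubate 16 hr at 37 °C. Step 3: ONE-Glo, 30 min at room temperature, read luminescence.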
# SMN2 splice up = SMN2 splice variant enhancement | Potency, µM (series often up to 46.1 µM), without a hit: at the top dose activity change, positive = activation, hits mostly activators | HEK293 SMN2-luciferase splicing reporter, luminescence, 30-36 h | 210,000 compounds, 2.8% hits | AID 1458; also: % of control where 0% means no effect; nearly all actives have a fitted effect of over 55% in size
#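 qHTS luciferase splicing reporter: luminescence rises when SMN2 exon 7 is included in transfected HEK293 cells. Compound exposure lasted 30-36 h at 37C, with 4.5 mM final sodium butyrate as control, followed by a ONE-Glo read.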
# Luc counter = Kinase-Glo luciferase inhibition (counter-screen); Q27757; Kinase-Glo luciferase, ATP luminescence, 8 min; Potency, µM (highest dose often 38.3 µM), for inactives: at the highest dose activity change, negative = inhibition, most hits filed as inhibitors; 200,000 compounds, 0.28% hits; AID 1379; also: % is scaled to controls: 0 for no effect and ±100 for the full control effect; nearly all actives have a fitted effect of over 60% in size
#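 Recombinant Kinase-Glo luciferase, 10 uM ATP (linear range), luciferin; imidazole pH 7.2 / KCl / MgCl2 / Tween / BSA buffer; 8 min RT; luminescence.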
# FLuc counter = firefly luciferase modulation, counter-screen for miR-21 project; purified FLuc, Km substrates, luminescence inhibition; P08659; 360,000 compounds, 6.9% hits; Potency, µM (series often up to 57.5 µM), inactives show at the top dose activity change, negative = inhibition, hits mostly inhibitors; AID 588342;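 also: plate controls were vehicle for no effect and reference inhibitor for full effect; nearly all actives have a fitted effect of over 55% in size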
# Target sequence (P08659 whole entry, looked up): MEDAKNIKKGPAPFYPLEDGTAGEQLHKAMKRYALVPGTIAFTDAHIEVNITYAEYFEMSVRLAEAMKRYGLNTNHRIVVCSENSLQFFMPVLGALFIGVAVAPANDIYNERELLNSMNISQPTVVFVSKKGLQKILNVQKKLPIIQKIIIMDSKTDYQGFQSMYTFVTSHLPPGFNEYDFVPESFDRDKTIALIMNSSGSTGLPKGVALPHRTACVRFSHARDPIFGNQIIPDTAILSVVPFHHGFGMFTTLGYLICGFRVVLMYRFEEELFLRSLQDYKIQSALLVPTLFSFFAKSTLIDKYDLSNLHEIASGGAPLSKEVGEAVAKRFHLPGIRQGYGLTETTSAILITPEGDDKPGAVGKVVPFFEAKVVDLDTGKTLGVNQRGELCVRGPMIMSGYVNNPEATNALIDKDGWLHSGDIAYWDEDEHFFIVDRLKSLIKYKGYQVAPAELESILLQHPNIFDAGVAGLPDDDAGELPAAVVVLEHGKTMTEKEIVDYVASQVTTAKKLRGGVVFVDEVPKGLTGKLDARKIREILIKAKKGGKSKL
#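 Biochemical qHTS of compounds, final roughly 60 µM downward over six points, against 10 nM purified firefly luciferase using Km concentrations of substrates (10 uM D-luciferin, 10 uM ATP) in Tris acetate pH 7.5 buffer; luminescence output.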
# Rab9 promoter act = activates the Rab9 promoter | Huh7 Rab9 promoter-luciferase reporter, luminescence, 24 h | Potency, µM (titrated, usually from 9.22 µM), for the others: at the top dose activation, negative = inhibition, most hits filed as activators | 320,000 compounds, 2.8% hits; also: % of control where 0% means no effect; nearly all actives have a fitted effect of over 60% in size
#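 Huh7 reporter line, Rab9 promoter upstream of luciferase. Compound exposure 24 h at 37 °C in reduced-serum medium with 10% FBS. Read-out: luminescence.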
# NPC1 prom act = activates the NPC1 promoter; Huh7 NPC1 promoter luciferase reporter, 24 h; Potency, µM (series often up to 9.22 µM), inactives show at the highest dose activation, hits mostly activators; 320,000 compounds, 2.4% hits; AID 485313; also: % of control where 0% means no effect; nearly all actives have a fitted effect of over 60% in size
#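 In 1536-well qHTS, Huh7 cells harboring an NPC1 promoter–luciferase construct received compound for 24 h; activation was quantified by luminescence following luciferase reagent addition.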
# * marks the source's active call; other numbers are inactive results; ? = inconclusive; · = no result given; ! = a repeat was not active; [ ] = dose if it differs, or a comment. Calls follow the shape of the dose curve; as a rule, active = well fitted curve in the direction sought with a large enough effect; inconclusive = small, poorly fitted or top-dose-only effect, or another doubt; inactive = no such curve, though single readings can be large; an effect the other way counts as inactive or inconclusive. Potency is read from the fitted curve at half-maximal effect.
SMILES,ELG1 genotox,SMN2 splice up,Luc counter,FLuc counter,Rab9 promoter act,NPC1 prom act
COc1ccc2nc(C)cc(Nc3ccccc3O)c2c1,-7%,·,0%,-1%,-10%,1%
COc1ccccc1CNC(=O)C(=O)c1cn(CC(=O)N2CCOCC2)c2ccccc12,4%,·,·,?,12%,-1%
CN(Cc1cccc(Cl)c1Cl)C(=O)c1cc(S(=O)(=O)N2CCOCC2)ccc1F,-6%,·,·,·,·,·
c1ccc(NCc2cccnc2)cc1,1%,-9%,21%,6%,-17%,2%
CCCCc1ccc(NC(=O)CSc2nnc3[nH]c(=O)cc(C)n23)cc1,·,·,·,15µM*,·,·
COc1ccc(C(=O)O/N=C(/c2cccs2)C(C)(C)C)cc1,-1%,·,·,-11%,1%,-2%
Cc1ccc(S(=O)(=O)NCC(C)n2cncn2)cc1 (stereo not drawn),0%,·,·,1%,-2%,-1%
Cc1ccccc1NC(=O)/C=C/c1cccs1,?,13µM*,-23%,?,4.5µM*,?
Fc1cc2[nH]c(=S)[nH]c2c(Br)c1N1CCSCC1,11%,·,·,13µM*,10%,11%
Cc1nn(-c2nc3ccccc3s2)c(C)c1Oc1ccccc1O,?,?,-1%,2.4µM*,3.2µM*,3.5µM*
CCN(CCn1cccn1)C(=O)c1cc(COc2cc(C)ccc2C)on1,?,·,·,9.5µM*,3.5µM*,3.5µM*
Cn1c2ccccc2c2nnc(NN)nc21,4%,·,·,-11%,-6%,3%
Cc1cccc(OCc2nnc(-c3ccc(F)cc3)o2)c1,10%,·,·,17µM*,15%,7%
Cc1cccc(C(=O)NCC(=O)OCC(=O)N2CCc3ccccc32)c1,0%,-1%,-1%,-20%,1%,-4%
O=C1C(Cc2cccc([N+](=O)[O-])c2)SC(=Nc2ccccc2)N1c1ccccc1 (stereo not drawn),-2%,15%,3%,16%,0%,1%
Cc1cc(C(=O)NNC(=O)c2ccc(Cl)c(S(N)(=O)=O)c2)c(C)o1,0%,·,·,·,·,·
O=C1CCCCC1C(=O)c1cn(-c2ccc(Cl)c(Cl)c2)nn1 (stereo not drawn),?,14µM*,-2%,0.85µM*,24%,11%
COc1ccc(C(=O)Nc2cccc(C(C)=O)c2)c(OC)c1OC,?,-3%,-2%,12µM*,23%,20%
O=C1c2ccccc2S(=O)(=O)N1CC1CC(c2ccc(Cl)cc2)=NO1 (stereo not drawn),16µM*,16µM*,-7%,2.4µM*,2.2µM*,3.5µM*
O=C(Cc1ccc(F)cc1)OCC(=O)c1cc2ccccc2o1,1%,7%,1%,21µM*,2%,9%
O=C(NC(=S)Nc1cccnc1)c1cc2ccccc2o1,?,·,-11%,6.7µM*,26%,22%
O=C(COc1ccc(F)cc1)Nc1nccs1,?,11µM*,?,7.6µM*,1µM*,2µM*
Cc1ccc(-c2cc(C(=O)N3CC(C)OC(C)C3)c3ccccc3n2)o1 (stereo not drawn),9%,·,·,11µM*,-1%,-1%
OCCNc1ncnc2c1cnn2Cc1ccccc1,0%,·,·,-2%,-4%,1%
OCC[C@H]1C[C@@H](O)[C@H](O)[C@@]2(Cc3ccccc3O2)O1,4%,·,·,4%,-6%,1%
SMILES,ELG1 genotox,SMN2 splice up,Luc counter,FLuc counter,Rab9 promoter act,NPC1 prom act
Cc1ccc(-n2nc(C)c3c2OC(N)=C(C#N)C3c2ccoc2)cc1 (stereo not drawn),1%,7%,-5%,11µM*,12%,7%
Nc1ccc(Nc2nc(-c3ccncc3)cs2)cc1,?,-3%,-4%,4.8µM*,?,?
C/C(=N\NC(=S)NCc1ccccc1)c1ccc(C)o1,2%,-2%,2%,-20%,10%,10%
C/C(=N\NC(=O)c1ccccc1Cl)c1ccccn1,15µM*,·,·,24µM*,-21%,23%
Cc1ccc(NS(=O)(=O)c2ccc3nc(-c4ccccc4)[nH]c3c2)c(Cl)c1,·,-9%,·,?,·,·
Cc1ccc2nc(-c3ccc(NC(=O)CN4CCN(C(=O)c5ccco5)CC4)cc3)sc2c1,?,?,8%,4.8µM*,?,?
O=C(Nc1ccccc1)C1=C[C@@H](C2CC2)C[C@@H](OCc2ccc(CO)cc2)O1,10%,·,·,11µM*,18%,11%
O=C(Cc1nnc(NC(=O)Nc2ccccc2)s1)Nc1ccccc1,7%,·,·,-1%,0%,0%
O=C(c1ccco1)n1nc(-c2ccccc2)nc1NCc1ccco1,7%,?,3%,-8%,18%,8%
Cc1ccc(CNC(=O)c2sc3nc(-c4ccccc4)cn3c2C)cc1,·,·,·,-2%,·,·
CCc1ccc(NS(=O)(=O)c2c(C(=O)N3CCCCCC3)c(C)n(C)c2C)cc1,2%,·,·,3%,-1%,0%
COc1ccc(-c2cc(=O)c3cc(OC)ccc3o2)cc1,?,0.89µM*!,-6%,0.21µM*,0.25µM*,0.5µM*
Cc1ccc(Cn2nc(C)cc2C(=O)Nc2ccccc2Cl)cc1,23µM*,·,·,12µM*,2.5µM*,?
NNc1nncc2ccccc12,·,13µM*,-9%,·,2.3µM*,2.6µM*
O=C(Nc1nnc(C2CCCO2)s1)c1cccs1 (stereo not drawn),?,13µM*,-5%,?,15%,29%
O=C(NCCc1cccc(Cl)c1)c1ccc2c(c1)OCO2,2.6µM*,·,·,1.5µM*,0.45µM*,0.32µM*
CC(=O)c1ccc(NC(=O)C(C)Nc2ccc(Cl)cc2)cc1 (stereo not drawn),-1%,-1%,1%,-1%,-4%,-3%
COc1ccccc1Cn1c(CNS(=O)(=O)c2ccccc2Cl)nc2cccnc21,·,·,·,2%,·,·
COc1ccc(CNC(=O)c2cc(-c3cccs3)on2)cc1,2%,-35%,-3%,-18%,6%,9%
C=CCn1c2ccccc2c(=O)c2cc(C#Cc3ccccn3)ccc21,3%,·,·,7.6µM*,-4%,4µM*
CCOC(=O)COc1ccc2c(c1)c(C(=O)OCC)c(C)n2CC,-2%,?,-2%,3%,-2%,-1%
O=C(N=C1SC2CS(=O)(=O)CC2N1CCc1ccccc1)C1CCCCC1 (stereo not drawn),6%,·,·,3%,-8%,-4%
Cc1cc(=O)oc2cc(OCC(=O)c3ccccc3)ccc12,0%,·,·,-16%,11%,0%
Cc1ccc(S(=O)(=O)N(C)C)cc1NC(=O)COC(=O)/C=C/c1ccc2ccccc2n1,-3%,·,·,8.5µM*,19%,23%
CCN(CC(=O)NC1CCS(=O)(=O)C1)S(=O)(=O)c1ccc(C)c(C)c1 (stereo not drawn),2%,6%,-2%,-6%,-5%,1%
CCc1ccc2oc(-c3ccc(NC(C)=O)cc3)nc2c1,3.3µM*,·,·,1.9µM*,0.63µM*,?
